Bioassay records (PubChem BioAssay)
A selection: hits, their analogues and other compounds. The true share with any hit is near 1.6%.
KCNQ2 pot = enhances the rat KCNQ2 potassium channel; CHO-K1 KCNQ2, FluxOR thallium flux fluorescence; active compounds read high; B-score at 10 µM; 310,000 compounds, 0.54% hits; AID 2239;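 active = fluorescence ratio B-score at least 3 SD of library B-scores, with initial fluorescence B-score within 3 of them, cut at about 5.3 in these data; same plate scores as AID 2156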;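 note: B-score of peak minus minimum over baseline fluorescence ratio after K+ and Tl+ stimulus; positive B-score means potentiation of KCNQ2 with more thallium influx and brighter signal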
KCNQ2 block = KCNQ2 (rat) channel inhibition; B-score at 10 µM; 310,000 compounds, 1.1% hits; AID 2156; CHO-K1 KCNQ2, FluxOR thallium flux, 20 min; active compounds read low; O88943;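 active = fluorescence ratio B-score at most minus 3 library SDs, with starting brightness B-score within 2 library SDs, cut at about -5.5 in these data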
Kir21 confirm = confirmation of mouse Kir2.1 potassium channel inhibitors; Kir2.1-expressing cells, FluxOR thallium flux fluorescence; active compounds read low; AID 2032; Tl flux remaining, % of negative control (active compounds read low), % at 10 µM; shares compounds with KCNQ2 pot; 2,300 compounds, 41% hits;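 active = Primary-screen hit whose thallium flux fell at least 3 control SD below untreated wells in both duplicates, with normal baseline fluorescence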;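 note: 0% = blank wells without stimulus and 100% = stimulated no-compound controls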
Target sequence (P35561 whole entry, looked up): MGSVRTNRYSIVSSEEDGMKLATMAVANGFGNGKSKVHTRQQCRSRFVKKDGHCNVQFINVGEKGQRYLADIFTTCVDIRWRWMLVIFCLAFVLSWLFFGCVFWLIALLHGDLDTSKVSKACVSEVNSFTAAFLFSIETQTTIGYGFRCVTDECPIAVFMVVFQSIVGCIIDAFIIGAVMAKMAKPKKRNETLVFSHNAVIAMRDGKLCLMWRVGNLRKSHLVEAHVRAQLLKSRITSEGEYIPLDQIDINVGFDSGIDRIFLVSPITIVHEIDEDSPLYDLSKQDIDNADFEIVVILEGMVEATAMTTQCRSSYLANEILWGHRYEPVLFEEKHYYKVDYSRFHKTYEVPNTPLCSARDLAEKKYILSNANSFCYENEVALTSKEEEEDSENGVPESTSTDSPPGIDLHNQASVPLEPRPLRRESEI
HEK293 Tl flux = parental HEK293 activity in Kir2.1 inhibitor counter-screen; shares compounds with KCNQ2 pot; parental HEK293 cells, FluxOR thallium flux fluorescence; 0% = unstimulated blank wells; FluxOR signal as % of negative control (100 = no effect), % at 10 µM; 2,300 compounds, 19% hits; AID 2105;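 active = dye signal at least 3 control SD above or below untreated wells in both duplicates, raw fluorescence within 3, either direction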;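 note: percent is based on the flux ratio of peak minus minimum fluorescence over baseline F0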
CHO-K1 Tl ctr = alters thallium flux in parental CHO-K1 cells, KCNQ2 counter-screen | shares compounds with KCNQ2 pot | 1,200 compounds, 43% hits | FluxOR thallium flux fluorescence; zero = vehicle mean+3SD, 100% = vehicle-minus-blank window | activity increase over 3SD of controls, % at 10 µM;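 active = signal rise of at least 3 SD above the untreated control mean, in both duplicate wells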;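 note: counter screen of KCNQ2 potentiator hits so any rise reflects channel-independent effects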
KCNQ1 sel pot = selectivity of KCNQ2 potentiators: effect on human KCNQ1; activation over 3SD threshold, % at 10 µM; shares compounds with KCNQ2 pot; 1,200 compounds, 28% hits; CHO KCNQ1 stable, FluxOR thallium flux fluorescence; beyond 3SD, as % of vehicle-control signal;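 active = fluorescence ratio rise of at least 3 SD of vehicle wells above their mean, in both replicate wells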;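 note: 0% = vehicle mean plus 3 SD and 100% = vehicle minus unstimulated blank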
KCNQ2 pot conf = confirmation of rat KCNQ2 potassium channel potentiators; shares compounds with KCNQ2 pot; CHO-KCNQ2 cells, FluxOR thallium flux fluorescence; potentiation, less the hit threshold, % at 10 µM; 1,200 compounds, 68% hits;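 active = fluorescence ratio rising 3 SD or more over the vehicle control mean in both replicates, plus primary screen hit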;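 note: peak minus minimum thallium fluorescence divided by baseline after K/Tl stimulus; 0% = vehicle mean plus 3 SD and 100% = vehicle minus unstimulated blank difference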
Kir2-1 sel = mouse Kir2.1 off-target activity of KCNQ2 potentiators | shares compounds with KCNQ2 pot | HEK293 Kir2.1, FluxOR thallium flux fluorescence | activity over 3SD threshold, % at 10 µM | 1,200 compounds, 2% hits | AID 2345;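 active = fluorescence ratio rise of at least 3 SD above the vehicle-control mean, seen in both replicates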;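 note: 0% = vehicle mean plus 3 SD and 100% = vehicle minus no-stimulus blank window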
KCNQ2 W236L MoA = KCNQ2 potentiators acting on retigabine-insensitive rat KCNQ2 W236L mutant. shares compounds with KCNQ2 pot. CHO KCNQ2-W236L, automated patch clamp current. current increase over 3SD of negative controls (%), active compounds read high, % at 25 µM. 940 compounds, 10% hits;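 active = current increase at least 3 SD of the untreated controls above them in both duplicate recordings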
Numbers without * were called inactive; i = inactive; . = no result shown.

SMILES	KCNQ2 pot	KCNQ2 block	Kir21 confirm	HEK293 Tl flux	others
CCCCCCCCNC(C)C(O)c1ccc(SC(C)C)cc1 (configuration not stated)	6.8*	i	.	.	CHO-K1 Tl ctr=-56;KCNQ1 sel pot=-20;KCNQ2 pot conf=-46;Kir2-1 sel=-62
Cc1nc2c3cc(F)ccc3n(Cc3ccc(F)cc3)c2s1	.	i	.	.
C/C=C(\C)C(=O)NCCN1C2=NC[C@H](Cc3ccccc3)N2C[C@H]1Cc1ccc(O)cc1	0.1	i	.	.
Cc1cc(C)n(Cc2ccc(C(=O)Nc3cccc(Br)c3)o2)n1	.	i	.	.
CCC(Sc1nnnn1-c1ccccc1)C(=O)NC(C)c1ccccc1 (configuration not stated)	.	i	.	.
O=C(Cn1nnc(-c2ccccc2)n1)N1CCCCC1	1.5	i	.	.
O=C(NC(=S)Nc1ccccc1Br)c1ccco1	9.5*	i	i	181%*	CHO-K1 Tl ctr=4.9*;KCNQ1 sel pot=91*;KCNQ2 pot conf=19*;Kir2-1 sel=-20;KCNQ2 W236L MoA=i
CCN1/C(=C/C=C/C=C/C=C/c2sc3ccccc3[n+]2CC)Sc2ccccc21	.	i	.	.
COC(=O)C1=NN(C(=O)c2cccc(Br)c2)C(O)(c2ccc(Cl)cc2)C1 (configuration not stated)	16*	i	i	i	CHO-K1 Tl ctr=18*;KCNQ1 sel pot=-8;KCNQ2 pot conf=65*;Kir2-1 sel=-24;KCNQ2 W236L MoA=i
CCS(=O)(=O)N1CCC(C(=O)NCc2cccc(OC)c2)CC1	0.09	i	.	.
Cc1cc(C)c(S(=O)(=O)N2CCC(C(=O)NCc3ccc(Cl)cc3Cl)CC2)c(C)c1	6*	i	i	i	CHO-K1 Tl ctr=-5;KCNQ1 sel pot=-52;KCNQ2 pot conf=-2;Kir2-1 sel=-36
COc1cc2ncnc(NCCc3ccccc3)c2cc1OC	5.4*	i	i	131%*	CHO-K1 Tl ctr=11*;KCNQ1 sel pot=-9;KCNQ2 pot conf=-8;Kir2-1 sel=-21
Cc1ccc(NC(=O)CSc2nc(NS(=O)(=O)c3ccccc3)cc(=O)[nH]2)cc1	0.93	i	.	.
c1ccc(CN2CCN(CCOCCOc3cccc4ccccc34)CC2)cc1	.	i	19%*	i
CCCCC(Nc1ncnc2ccccc12)C(=O)O (configuration not stated)	7.7*	i	i	i	CHO-K1 Tl ctr=-4;KCNQ1 sel pot=-11;KCNQ2 pot conf=-24;Kir2-1 sel=-43
O=Cc1cccc(OC(=O)c2ccc(Cl)cc2Cl)c1	.	i	.	.
Cc1cc(C)c(C)c(OCCCCn2cnc3ccccc3c2=O)c1	.	i	.	.
O=[N+]([O-])c1ccc(S(=O)(=O)N/N=C/c2ccc3c(c2)OCO3)cc1	.	i	.	.
O=c1[nH]c2ccc(Br)cc2c(-c2ccccc2)c1CN1CCOCC1	.	i	.	.
COc1cc(CN2CCN(C(c3ccccc3)c3ccccc3)CC2)cc(OC)c1OC	.	i	.	.
O=c1[nH][nH]cc1C=Nc1ccc(Oc2ccccc2)cc1	.	i	.	.
CCOc1ccc(Oc2ccccc2NC(=O)CN2C(=O)NC3(CCCC3)C2=O)cc1	5.9*	i	i	i	CHO-K1 Tl ctr=-7;KCNQ1 sel pot=-18;KCNQ2 pot conf=26*;Kir2-1 sel=-39;KCNQ2 W236L MoA=i
C=CCn1c(SCc2cc(=O)n3cc(C)ccc3n2)nnc1-c1cccc(C)c1	0.89	i	.	.
CC(=O)C1=C(O)C(=O)N(c2ccc(F)cc2)C1c1ccc(C)cc1 (configuration not stated)	.	i	.	.
Cc1ccc(N2CCN(S(=O)(=O)c3ccc4c(c3)n(C)c(=O)c(=O)n4C)CC2C)cc1 (configuration not stated)	.	i	.	.
CCOc1cc(N2CCOCC2)c(OCC)cc1NC(=O)Cc1cccc(OC)c1	10*	i	i	i	CHO-K1 Tl ctr=36*;KCNQ1 sel pot=14*;KCNQ2 pot conf=72*;Kir2-1 sel=-50;KCNQ2 W236L MoA=i
CN1CCN(/N=C/c2ccc(-c3ccccc3)cc2)CC1	.	i	.	.
